Reference: PubChem BioAssay (Tox21)
Several values for one entry are separate records, joined by “and”; a condition that tells them apart may be missing. Equal values may be shown once. Records with an inconclusive call do not appear. Entries that show only a call come without a potency. Some structures have more than one record in an assay (separate samples or runs), and their calls can disagree. Activity calls are given as the source filed them. Unless noted, calls come from the whole dose curve; as a rule, active = well fitted curve in the direction sought with a large enough effect in the repeat runs; inconclusive = weak or mixed curves; inactive = no such curve, though single readings can be large; an effect the other way counts as inactive or inconclusive.

What was measured:
[1] = qHTS assay to identify small molecule antagonists of the estrogen related receptor (ERR) signaling pathway from Tox21 library - cell viability counter screen (AID 1224834); note: nearly all actives have a fitted effect of over 30% in size; note: potency is the fitted concentration of half-maximal effect
Procedure, shortened: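 In this quantitative HTS format, ERR cells receive compounds in DMSO and are incubated for 17.5 h at 37 C. Live-cell protease activity is then detected with CellTiter-Fluor.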

[2] = qHTS assay to identify small molecule agonists of the constitutive androstane receptor (CAR) signaling pathway - cell viability counter screen (AID 1224836); note: nearly all actives have a fitted effect of over 45% in size; note: potency is the fitted concentration of half-maximal effect
Procedure, shortened: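 23 h treatment, 37 C, 5% CO2. Cell line: HepG2 stably expressing hCAR with a CYP2B6-2.2kb construct. Co-treatment: PK11195, 0.75 uM final. Read-out: CellTiter-Fluor fluorescence intensity.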

[3] = qHTS assay to identify small molecule antagonists of the constitutive androstane receptor (CAR) signaling pathway - cell viability counter screen (AID 1224837); note: nearly all actives have a fitted effect of over 45% in size
Procedure, shortened: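 In quantitative HTS format, compounds at 15 concentrations were applied to HepG2 cells double-transfected with hCAR and CYP2B6-2.2kb under 50 nM CITCO stimulation; live-cell protease activity was read after 23 hr via CellTiter-Fluor.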

[4] = qHTS assay to identify small molecule antagonists of the estrogen related receptor signaling pathway with the pleiotropic PPARgamma coactivator (PGC) from Tox21 10K library - cell viability counter screen (AID 1224840; active = well fitted cell-killing curve with a large enough effect in the repeat runs, not every such curve was filed as active; note: nearly all actives have a fitted effect of over 40% in size; note: potency is the fitted concentration of half-maximal effect)
Procedure, shortened: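 Viability counter screen, PGC/ERR cells: 17.5 h compound exposure at 37 C, CellTiter-Fluor fluorescence endpoint.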

[5] = qHTS assay to identify small molecule agonists of the hypoxia (HIF-1) signaling pathway - cell viability counter screen (AID 1224844; calls by dose curve; note: nearly all actives have a fitted effect of over 50% in size; note: potency is the fitted concentration of half-maximal effect)
Procedure, shortened: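 Same wells as the HIF-1 reporter screen; ME-180 cells carrying HRE-bla, 17 hr treatment at 37C; CellTiter-Glo luminescence read after 30 min at room temperature.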

[6] = qHTS assay to identify small molecule agonists of H2AX (AID 1224845; active = well fitted activation curve with a large enough effect in the signal ratio in the repeat runs, not every such curve was filed as active; the % refers to the signal ratio)
Procedure, shortened: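 Wild-type CHO-K1 cells plated overnight, then exposed 3 hr at 37C to compounds at 15 concentrations (0.76% DMSO). Lysed, then HTRF anti-pH2AX(S139)-cryptate/anti-H2AX-d2 detection after 24 hr at room temperature; emissions 665 and 620 nm.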

[7] = qHTS assay to identify small molecule agonists of the hypoxia (HIF-1) signaling pathway (AID 1224846; active = well fitted activation curve with a large enough effect in the signal ratio in the repeat runs, not every such curve was filed as active; the % refers to the signal ratio)
Procedure, shortened: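 In ME-180 cells bearing an HRE-bla construct, 17 h treatment with DMSO-dissolved compounds at 37C was followed by CCF4-AM loading to quantify reporter induction.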

[8] = qHTS assay to identify small molecule agonists of H2AX - cell viability counter screen (AID 1224847; calls by dose curve; note: top concentration of the series differs between compounds; nearly all actives have a fitted effect of over 30% in size)
Procedure, shortened: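 Compounds tested at 15 concentrations were incubated 3 hr at 37C with wild-type CHO-K1 cells; cellular ATP-based luminescence (CellTiter-Glo) indicated viability.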

[9] = qHTS RealTime-Glo MT Cell Viability Assay in HepG2 cells - 24 hour (AID 1224867); note: nearly all actives have a fitted effect of over 50% in size
Procedure, shortened: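 HepG2 cells (600/well) were dispensed with RealTime-Glo reagents, incubated 5 h at 37 °C, then treated with compounds in DMSO for up to 40 h. Nonlytic NanoLuc luminescence reflecting viable cells was read at each stated time point.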

[10] = A CellTox Green Cytotoxicity Assay to monitor cytotoxicity in HEK293 cells - 0 hour (AID 1224869); note: nearly all actives have a fitted effect of over 50% in size
Procedure, shortened: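 Homogeneous no-lysis format: HEK293 cell suspension mixed with CellTox Green reagent, seeded, incubated 5 h at 37 C/5% CO2, then dosed by pintool with compound in DMSO.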

[11] = qHTS RealTime-Glo MT Cell Viability Assay in HepG2 cells - 40 hour (AID 1224870); note: nearly all actives have a fitted effect of over 50% in size
Procedure, shortened: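 HepG2 cells mixed with RealTime-Glo MT reagents (NanoLuc plus cell-permeant prosubstrate) were seeded at 600 cells/well, incubated 5 h at 37 C/5% CO2, then pinned with compounds in DMSO; nonlytic luminescence tracked viability during 40 h treatment.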

[12] = molecular target: Luciferin 4-monooxygenase (Photinus pyralis) (UniProt P08659); assay: qHTS assay to identify small molecule inhibitors of firefly luciferase (AID 1224835); note: nearly all actives have a fitted effect of over 25% in size; note: potency is the fitted concentration of half-maximal effect
Procedure, shortened: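 Quantitative HTS format; KM concentrations of both substrates. Purified P. pyralis FLuc activity quantified from luminescence images.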

[13] = molecular target: Thyrotropin receptor (Homo sapiens) (UniProt P16473); assay: qHTS assay to identify small molecule agonists of the thyroid stimulating hormone receptor (TSHR) signaling pathway (AID 1224843; calls by dose curve; note: nearly all actives have a fitted effect of over 45% in size)
Procedure, shortened: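 Compounds are titrated over 15 concentrations, in triplicate, onto TSHR-HEK293 cells seeded at 800/well. Plates sit 30 min at room temperature before cAMP-d2 and anti-cAMP cryptate are added; signal is read after a further hour.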

[14] = qHTS RealTime-Glo MT Cell Viability Assay in HEK293 cells - 32 hour (AID 1224868); note: nearly all actives have a fitted effect of over 50% in size; note: potency is the fitted concentration of half-maximal effect
Procedure, shortened: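 HEK293 cells seeded with NanoLuc/prosubstrate reagent, rested 5 h at 37 C, then dosed and kept at 37 C up to 40 h. Nonlytic real-time luminescence from viable cells read at 0, 8, 16, 24, 32 and 40 h.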

[15] = molecular target: Nuclear receptor subfamily 1 group I member 3 (Homo sapiens) (UniProt Q14994); assay: qHTS assay to identify small molecule antagonists of the constitutive androstane receptor (CAR) signaling pathway (AID 1224838); note: nearly all actives have a fitted effect of over 40% in size
Procedure, shortened: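 CITCO-stimulated (50 nM final) HepG2 cells stably transfected with hCAR and CYP2B6-2.2kb luciferase were exposed to compounds at 15 concentrations for 24 h at 37 C/5% CO2. A luciferase reagent was added and luminescence recorded after 30 min.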

[16] = molecular target: Nuclear receptor subfamily 1 group I member 3 (Homo sapiens) (UniProt Q14994); assay: qHTS assay to identify small molecule agonists of the constitutive androstane receptor (CAR) signaling pathway (AID 1224839); note: nearly all actives have a fitted effect of over 15% in size; note: potency is the fitted concentration of half-maximal effect;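 for activation: HepG2 cells stably carrying human CAR and a CYP2B6 luciferase reporter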
Procedure, shortened: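 Compounds tested at 15 concentrations on HepG2 cells stably harbouring hCAR and CYP2B6-2.2kb reporter constructs, co-treated with PK11195 (0.75 uM final), 24 h at 37 C; luminescent reporter signal quantified.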

[17] = qHTS assay to identify small molecule antagonists of the estrogen related receptor signaling pathway with the pleiotropic PPARgamma coactivator (PGC) from Tox21 10K library (AID 1224841; call rule not given here; note: potency is the fitted concentration of half-maximal effect)
Procedure, shortened: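 In the PGC/ERR line, DMSO solutions of test chemicals are pin-delivered to 2,000 cells/well six hours after dispensing. Following eighteen hours' incubation, One-Glo reagent is added and luminescence recorded.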

[18] = qHTS assay to identify small molecule agonists of the estrogen related receptor signaling pathway with the pleiotropic PPARgamma coactivator (PGC) from Tox21 10K library (AID 1224842); note: nearly all actives have a fitted effect of over 15% in size
Procedure, shortened: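 PGC/ERR reporter cells (NTP line) were seeded 2,000 per well, rested 6 h at 37 C/5% CO2, then pin-dosed with compounds in DMSO for 18 h at 37 C; luciferase read by One-Glo luminescence after 30 min at room temperature.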

[19] = qHTS assay to identify small molecule antagonists of the estrogen related receptor (ERR) signaling pathway from Tox21 library (AID 1224848); note: nearly all actives have a fitted effect of over 50% in size
Procedure, shortened: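 First, 2,000 ERR cells per well were plated and held 6 h at 37 C/5% CO2. Next, compounds in DMSO were pinned in and left 18 h at 37 C. Finally, ONE-Glo was added and luminescence read after 30 min at room temperature.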

[20] = qHTS assay to identify small molecule agonists of the estrogen related receptor (ERR) signaling pathway from Tox21 library (AID 1224849; calls by dose curve; note: nearly all actives have a fitted effect of over 15% in size); conditions: ERR reporter cell line, ONE-Glo luciferase, 18 h
Procedure, shortened: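 Reporter cells (ERR, NTP source) treated with Tox21 10K compounds 18 h, 37 C. Readout: ONE-Glo luminescence, 30 min RT.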

Nuclear receptor subfamily 1 group I member 3 (Homo sapiens), sequence (Q14994 whole entry, looked up): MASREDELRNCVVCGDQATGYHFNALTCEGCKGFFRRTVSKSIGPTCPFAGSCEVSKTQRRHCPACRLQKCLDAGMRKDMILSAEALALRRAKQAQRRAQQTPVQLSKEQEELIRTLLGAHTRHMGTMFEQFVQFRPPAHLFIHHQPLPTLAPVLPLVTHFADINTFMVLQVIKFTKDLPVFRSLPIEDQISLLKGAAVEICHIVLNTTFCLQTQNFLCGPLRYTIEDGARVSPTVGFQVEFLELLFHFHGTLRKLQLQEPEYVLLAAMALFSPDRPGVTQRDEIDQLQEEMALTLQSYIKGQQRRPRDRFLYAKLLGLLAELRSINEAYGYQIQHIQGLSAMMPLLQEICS
Luciferin 4-monooxygenase (Photinus pyralis), sequence (P08659 whole entry, looked up): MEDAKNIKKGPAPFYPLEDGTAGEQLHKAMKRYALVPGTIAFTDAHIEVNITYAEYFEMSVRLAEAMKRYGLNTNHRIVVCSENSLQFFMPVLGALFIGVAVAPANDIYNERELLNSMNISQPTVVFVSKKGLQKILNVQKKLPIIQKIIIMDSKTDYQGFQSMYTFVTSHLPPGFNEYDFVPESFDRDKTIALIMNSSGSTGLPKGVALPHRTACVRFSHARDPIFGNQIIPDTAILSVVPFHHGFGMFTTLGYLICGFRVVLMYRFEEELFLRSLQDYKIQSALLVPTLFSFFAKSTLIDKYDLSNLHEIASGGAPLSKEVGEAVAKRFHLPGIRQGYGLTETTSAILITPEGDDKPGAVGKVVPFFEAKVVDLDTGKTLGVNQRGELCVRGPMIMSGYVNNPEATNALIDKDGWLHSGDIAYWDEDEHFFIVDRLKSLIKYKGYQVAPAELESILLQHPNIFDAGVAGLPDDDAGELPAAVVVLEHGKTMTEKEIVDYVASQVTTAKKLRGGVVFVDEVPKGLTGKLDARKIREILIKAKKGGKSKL
Thyrotropin receptor (Homo sapiens), sequence (P16473 whole entry, looked up): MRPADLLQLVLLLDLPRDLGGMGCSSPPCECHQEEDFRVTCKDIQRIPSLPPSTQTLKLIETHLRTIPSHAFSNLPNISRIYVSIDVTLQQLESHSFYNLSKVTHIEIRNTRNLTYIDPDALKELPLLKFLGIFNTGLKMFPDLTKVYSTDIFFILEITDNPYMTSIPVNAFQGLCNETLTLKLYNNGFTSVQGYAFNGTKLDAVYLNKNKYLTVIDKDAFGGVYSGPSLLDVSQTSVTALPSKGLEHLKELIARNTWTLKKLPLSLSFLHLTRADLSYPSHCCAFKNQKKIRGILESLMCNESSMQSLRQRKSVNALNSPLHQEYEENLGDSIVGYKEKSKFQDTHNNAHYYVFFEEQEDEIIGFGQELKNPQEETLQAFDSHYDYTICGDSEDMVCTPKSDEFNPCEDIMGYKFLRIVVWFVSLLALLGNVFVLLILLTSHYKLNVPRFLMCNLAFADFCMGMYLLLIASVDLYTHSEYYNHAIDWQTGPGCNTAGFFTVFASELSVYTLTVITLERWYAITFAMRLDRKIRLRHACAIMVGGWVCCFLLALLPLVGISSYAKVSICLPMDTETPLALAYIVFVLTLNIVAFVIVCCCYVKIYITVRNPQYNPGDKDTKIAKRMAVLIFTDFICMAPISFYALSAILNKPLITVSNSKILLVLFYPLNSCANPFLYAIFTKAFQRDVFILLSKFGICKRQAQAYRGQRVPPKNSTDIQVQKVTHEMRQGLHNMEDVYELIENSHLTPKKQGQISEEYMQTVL

In the case of C[C@]12CC[C@@H]3c4ccc(O)cc4CC[C@H]3[C@@H]1CCC2=O, the Potency [1] is reported as “inactive”, the Potency [2] is reported as “inactive” and the Potency [3] is reported as “inactive”. The Potency [4] was “inactive”, the Potency [5] was “inactive” and the Potency [6] was “inactive”. The outcome [7] was “inactive”, the Potency [8] was “inactive” and the outcome [9] was “inactive”. The Potency [10] was “inactive” and the outcome [11] was “inactive”.

In the case of O=C(O)Cc1cccc2ccccc12, the Potency [1] is reported as “inactive”, the Potency [12] is reported as “inactive” and the Potency [2] is reported as “inactive”. The Potency [3] was “inactive”, the Potency [4] was “inactive” and the Potency [13] was “inactive”. The Potency [5] was “inactive and 4.36 µM (active)”, the Potency [6] was “inactive” and the outcome [7] was “inactive”. For the same molecule, the Potency [8] was “inactive”, the outcome [9] was “inactive” and the Potency [14] was “inactive”. The Potency [10] was “inactive”.

For Nc1ccc(N=Nc2ccccc2)c(N)n1, the Potency [1] was 48.8 µM (active) and 48.6 µM (active) and 21.1 µM (active), the Potency [12] was 8.99 µM (active) and 7.96 µM (active) and 7.76 µM (active) and the Potency [15] was “inactive”. For the same molecule, the Potency [16] was 24.5 µM (active) and 9.69 µM (active) and 5.96 µM (active), the Potency [4] was 38.6 µM (active) and the Potency [13] was “inactive”. The Potency [5] was “inactive”, the Potency [8] was “inactive” and the outcome [9] was “inactive”. The Potency [14] was 43.9 µM (active) and 24.5 µM (active), the Potency [10] was “inactive” and the outcome [11] was “inactive”.

In the case of CC(C)Cc1ccc(C(C)C(=O)O)cc1 (stereo unspecified), the Potency [1] is reported as “inactive”, the Potency [2] is reported as “inactive” and the Potency [3] is reported as “inactive”. The Potency [15] was “inactive”, the Potency [16] was “inactive” and the Potency [4] was “inactive”. For the same molecule, the Potency [17] was “inactive”, the Potency [18] was “inactive” and the Potency [5] was “inactive”. The Potency [6] was “inactive”, the Potency [8] was “inactive” and the Potency [19] was “inactive”. For the same molecule, the activity change, positive = activation ([20]; at 42.5 µM (top of the series)) was 3.45% (inactive), the activity change, positive = activation ([20]; at 92.4 µM (top of the series)) was -6.89% (inactive) and 1.38% (inactive) and the outcome [9] was “inactive”. The Potency [14] was “inactive”, the Potency [10] was “inactive” and the outcome [11] was “inactive”.

For COC(=O)C1CCC(C(=O)OC)CC1 (stereo unspecified), the Potency [1] was “inactive”, the Potency [12] was “inactive” and the Potency [2] was “inactive”. For the same molecule, the Potency [3] was “inactive”, the Potency [4] was “inactive” and the Potency [17] was “inactive”. For the same molecule, the Potency [18] was “inactive”, the Potency [5] was “inactive” and the outcome [7] was “inactive”. The Potency [8] was “inactive”, the Potency [19] was “inactive” and the activity change, positive = activation ([20]; at 92.4 µM (top of the series)) was 0.483% (inactive) and 7.26% (inactive) and 4.66% (inactive). The outcome [9] was “inactive”, the Potency [14] was “inactive” and the Potency [10] was “inactive”.

In the case of O=[N+]([O-])c1ccc(O)cc1, the Potency [1] is reported as 50.4 µM (active) and 30.6 µM (active) and 54.5 µM (active), the Potency [12] is reported as “inactive” and the Potency [2] is reported as 50.4 µM (active). The Potency [15] was “inactive”, the Potency [16] was “inactive” and the Potency [4] was 30.6 µM (active). For the same molecule, the Potency [5] was “inactive”, the Potency [6] was “inactive” and the outcome [7] was “inactive”. The Potency [8] was “inactive”, the outcome [9] was “inactive” and the Potency [14] was “inactive”. The Potency [10] was “inactive”.

For Oc1cccc(O)c1, the Potency [1] was “inactive”, the Potency [12] was “inactive” and the Potency [2] was “inactive”. For the same molecule, the Potency [3] was “inactive”, the Potency [4] was “inactive” and the Potency [17] was 18.8 nM (active) and inactive. The Potency [18] was “inactive”, the Potency [13] was “inactive” and the Potency [5] was “inactive”. For the same molecule, the Potency [6] was “inactive”, the outcome [7] was “inactive” and the Potency [8] was “inactive”. The Potency [19] was “inactive”, the activity change, positive = activation ([20]; at 42.5 µM (top of the series)) was 6.02% (inactive) and the activity change, positive = activation ([20]; at 92.4 µM (top of the series)) was -15.4% (inactive) and -1.21% (inactive). The outcome [9] was “inactive”, the Potency [14] was “inactive” and the Potency [10] was “inactive”. The outcome [11] was “inactive”.

In the case of CC(C)=CCC/C(C)=C/CO, the Potency [1] is reported as “inactive”, the Potency [12] is reported as “inactive” and the Potency [2] is reported as “inactive”. The Potency [3] was “inactive”, the Potency [4] was “inactive” and the Potency [5] was “inactive”. The Potency [8] was “inactive”, the outcome [9] was “inactive” and the Potency [14] was “inactive”. For the same molecule, the Potency [10] was “inactive”.
